Compound activity deposited in PubChem by National Center for Advancing Translational Sciences (NCATS).
Shown are actives, neighbours in structure and some others; about 21% of the full set was active somewhere.
Pf growth 48h: inhibits P. falciparum growth in the first generation, 48 h; hit rate 5.9% among 310,000; AID 504832; P. falciparum luciferase growth in erythrocytes, 48 h; Potency, µM (highest dose often 28.7 µM), actives largely listed as inhibitors
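Parasite viability was followed by luminescence of a genomically integrated firefly luciferase. Cultures held 0.1% parasitemia at 2% hematocrit (final), incubated under 5% CO2 at 37 C.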
Pf growth 96h: P. falciparum growth inhibition at 96 hours; P. falciparum luciferase reporter growth, 96 h; Potency, µM (top dose mostly 28.7 µM), most hits filed as inhibitors; hit rate 6.9% among 320,000
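P. falciparum expressing integrated firefly luciferase grown in erythrocytes (2% hematocrit, 0.05% parasitemia final) with compounds for 96 hours at 37 C, 5% CO2. Growth inhibition read as loss of luminescence after adding luciferase detection reagent.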
HCV inhibitor: HCV inhibition. Huh7.5.1 HCVcc-Cre infection, luciferase reporter, 44 h. Potency, µM (series often up to 41.8 µM), most hits filed as inhibitors. hit rate 3.4% among 340,000
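Infectious HCV cell culture screen: compound-treated cells (1,000/well, pre-plated 4 h) are infected with HCVcc-Cre at roughly 0.5 moi and grown 44 h. Infection is quantified by luciferase signal after 15 min substrate incubation at room temperature.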
Shiga toxin inh: blocks Shiga toxin action in Vero cells; Vero cells, Shiga toxin protein synthesis inhibition reporter; inhibition, % at 38.7 µM; hit rate 9.2% among 290,000; AID 2315; in the data active = inhibition mostly above about 28%, no sharp cut-off; inactive = mostly below about 43%
Cycloheximide cs: affects cycloheximide protein synthesis inhibition readout, counter-screen; AID 2314; max response, %; cell reporter, cycloheximide protein synthesis inhibition counterscreen; hit rate 12% among 300,000; in the data active = max response mostly above about 13%, no sharp cut-off; inactive = mostly below about 14%; note: read at 38.3 µM for the half of the compounds with a filed dose
AMA1-RON2 inh: disrupts binding of P. falciparum AMA1 to RON2; hit rate 0.2% among 360,000; Potency, µM (highest dose often 58.2 µM), hits mostly inhibitors; AlphaScreen AMA1-biotinylated RON2 peptide binding; note: nearly all actives have a fitted effect of over 45% in size
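AMA1 (3D7) with his tag at 25 nM final met compounds first, then biotinylated RON2 peptide at 25 nM; detection used donor plus acceptor beads, 10 µg/mL apiece, read by AlphaScreen after 30 min at room temperature.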
A number is an active result; [ ] = remark or other dose. Unless noted, calls come from the whole dose curve; as a rule, active = well fitted curve in the direction sought with a large enough effect; inconclusive = small, poorly fitted or top-dose-only effect, or another doubt; inactive = no such curve, though single readings can be large; an effect the other way counts as inactive or inconclusive.

Screening CSc1ccccc1NC(=O)CN1CCN(c2ccccn2)CC1 returned Pf growth 48h 7.4µM, Pf growth 96h 8.3µM, HCV inhibitor inactive, Shiga toxin inh inactive, Cycloheximide cs inactive and AMA1-RON2 inh inactive.
`CSCC(=O)N1CCC(n2nccc2NC(=O)c2ccc3c(c2)OCO3)CC1` gave Pf growth 48h inactive, Pf growth 96h inconclusive, HCV inhibitor inactive, Shiga toxin inh 62, Cycloheximide cs 36 and AMA1-RON2 inh inactive.
Cc1ccc(CNC(=O)CSc2ncn[nH]2)cc1 was read as Pf growth 48h inactive, Pf growth 96h inactive, HCV inhibitor inactive, Shiga toxin inh inactive, Cycloheximide cs inactive and AMA1-RON2 inh inactive.
Screening CC(=O)c1ccc(S(=O)(=O)NCC(=O)N2CCN(C/C=C/c3ccccc3)CC2)cc1 returned Pf growth 48h 12µM, Pf growth 96h 12µM, HCV inhibitor inactive and AMA1-RON2 inh inactive[11.6 µM].
`CCN(CC)c1ccc(C(=O)N/N=C(\C)c2ccc(O)cc2)cc1` gave Pf growth 48h inconclusive, Pf growth 96h 10µM, HCV inhibitor inactive, Shiga toxin inh inactive, Cycloheximide cs inactive and AMA1-RON2 inh inactive.
For CC1CCN(CCc2nc3cc(NC(=O)COc4ccc(Cl)cc4)ccc3n2C)CC1 the results were Pf growth 48h inconclusive, Pf growth 96h 3.29µM, HCV inhibitor 11.2µM, Shiga toxin inh inactive, Cycloheximide cs inactive and AMA1-RON2 inh inactive.
Cc1ccc(C)c(CC(=O)N2CCCCC2c2cc(C(=O)Nc3cccc(C#N)c3)no2)c1 (stereo not drawn) was read as AMA1-RON2 inh inactive.
CCOC(=O)N1CCC(Nc2nc3ccccc3n3nnnc23)CC1 was read as Pf growth 48h inconclusive, Pf growth 96h inactive, HCV inhibitor inactive, Shiga toxin inh inactive, Cycloheximide cs 18.9 and AMA1-RON2 inh inactive.
Screening CC[C@@H](NC(=O)[C@H](Cc1ccccc1)NC(=O)CC[C@H]1O[C@@H](n2ccc(=O)[nH]c2=O)[C@H](O)[C@@H]1O)c1ccccc1 returned AMA1-RON2 inh inactive.
Screening C[C@H]1CN([C@@H](C)CO)C(=O)CCCn2cc(nn2)CO[C@@H]1CN(C)C(=O)Nc1ccc(N2CCN(C)CC2)cc1 returned AMA1-RON2 inh inactive.
CC(C)OCCCn1c(=O)c2ccccc2n2c(CCC(=O)O)nnc12 was read as Pf growth 96h 1.7µM, HCV inhibitor inactive, Shiga toxin inh inactive, Cycloheximide cs inactive and AMA1-RON2 inh inactive.
For O=C(CCNS(=O)(=O)c1ccc2ccccc2c1)NCCOc1ccccc1 the results were Pf growth 48h inactive, Pf growth 96h inactive, HCV inhibitor inconclusive and AMA1-RON2 inh inactive.
Screening CCN(CC)CC#CCC(OC)(c1ccccc1)c1ccccc1 returned Pf growth 48h inconclusive, Pf growth 96h inactive, HCV inhibitor inactive, Shiga toxin inh inactive, Cycloheximide cs inactive and AMA1-RON2 inh inactive.
`O=C(Nc1ccccc1)Nc1ccccn1` gave Pf growth 48h inactive, Pf growth 96h inactive, HCV inhibitor inactive, Shiga toxin inh 60, Cycloheximide cs 33 and AMA1-RON2 inh inactive.
For COc1ccc(Cc2nnc(SCC(=O)N3CCCCC3)o2)cc1 the results were Pf growth 48h inactive, Pf growth 96h inactive, HCV inhibitor inactive, Shiga toxin inh inactive, Cycloheximide cs inactive and AMA1-RON2 inh inactive.
Screening Cn1nnnc1Sc1ncnc2scc(-c3ccc(Cl)cc3)c12 returned Pf growth 48h 6.57µM and Pf growth 96h 3.7µM.
For O=S(=O)(c1cccs1)N1CCN(CC(O)COC2CCCc3ccccc32)CC1 (stereo not drawn) the results were Pf growth 48h inactive, HCV inhibitor inactive, Shiga toxin inh inactive, Cycloheximide cs inactive and AMA1-RON2 inh inactive.
CC(C)(C)S(=O)(=O)Cc1nc(-c2ccc(Cl)c(Cl)c2)cs1 was read as Pf growth 48h inconclusive, Pf growth 96h inactive, HCV inhibitor inconclusive, Shiga toxin inh 65, Cycloheximide cs 30 and AMA1-RON2 inh inactive.
`C(=NN=Cc1c[nH]c2ccccc12)c1c[nH]c2ccccc12` gave AMA1-RON2 inh inactive.
For CCCc1nnc(NC(=O)c2nc(S(=O)(=O)Cc3cccc(C)c3)ncc2Cl)s1 the results were Pf growth 48h inactive, Pf growth 96h inconclusive, HCV inhibitor inconclusive, Shiga toxin inh 68, Cycloheximide cs 52 and AMA1-RON2 inh inactive.
For CC(C)Nc1nc(NNc2nc(Cl)nc(NC(C)(C)C)n2)nc(NC(C)C)n1 the results were Pf growth 48h inconclusive, Pf growth 96h 13.1µM, HCV inhibitor inactive, Shiga toxin inh inactive, Cycloheximide cs inactive and AMA1-RON2 inh inactive.
`C=CCn1cc(C(=O)N2CCN(C)CC2)c(=O)c2cc(S(=O)(=O)N(CC)CC)ccc21` gave Pf growth 48h inactive, Pf growth 96h inactive, HCV inhibitor inactive, Shiga toxin inh inactive, Cycloheximide cs inactive and AMA1-RON2 inh inactive.
Screening CS(=O)(=O)N1CCC(C(=O)Nc2ccc(Cl)cc2Cl)CC1 returned AMA1-RON2 inh inactive.
O=C(C[C@H]1C[C@@H]2c3cc(NC(=O)c4cccnc4)ccc3O[C@@H]2[C@H](CO)O1)NCc1ccncc1 was read as AMA1-RON2 inh inactive.
O=C(NCCS(=O)(=O)NCc1ccc2c(c1)OCO2)c1ccccc1 was read as Pf growth 48h inactive, Pf growth 96h inactive, HCV inhibitor inactive and AMA1-RON2 inh inactive.
Screening COCCNC(=O)Cc1c(C)c2cc3c(cc2oc1=O)OC(C)(C)CC3 returned Pf growth 48h inactive, Pf growth 96h inactive, HCV inhibitor inactive, Shiga toxin inh inactive, Cycloheximide cs 14.1 and AMA1-RON2 inh inactive.
Screening Cc1ccc(CS(=O)Cc2ccc(C(=O)N3CCN(C4CCCCC4)CC3)o2)cc1 (stereo not drawn) returned Pf growth 48h inactive, Pf growth 96h inactive, HCV inhibitor inactive, Shiga toxin inh inactive, Cycloheximide cs inactive and AMA1-RON2 inh inactive.
Screening C/C(=N\NC(=O)c1c(Cl)cnn1C)c1cccc(NC(=O)COc2ccccc2)c1 returned Pf growth 48h inactive, Pf growth 96h inactive, HCV inhibitor inconclusive, Shiga toxin inh inactive, Cycloheximide cs 16.4 and AMA1-RON2 inh inconclusive.
For CCN(CC)c1ccc(/C=N/NC(=O)OC(C)(C)C)cc1 the results were Pf growth 48h inactive, Pf growth 96h inactive, HCV inhibitor inactive, Shiga toxin inh 85, Cycloheximide cs 34 and AMA1-RON2 inh inactive.
Screening CN(N=Cc1cccc2cccnc12)c1ccc([N+](=O)[O-])cc1[N+](=O)[O-] returned HCV inhibitor inactive and AMA1-RON2 inh inactive.
`N#Cc1cc(C(=O)c2cc(Br)ccc2O)cn(C2CCCCC2)c1=O` gave Pf growth 48h 1.47µM, Pf growth 96h 1.04µM, HCV inhibitor 11.2µM, Shiga toxin inh inactive, Cycloheximide cs inactive and AMA1-RON2 inh inactive.
Screening O=C(NC(=S)Nc1ccccn1)c1cncc(Br)c1 returned Pf growth 48h inactive, Pf growth 96h inactive, HCV inhibitor inactive, Shiga toxin inh inactive, Cycloheximide cs 41.3 and AMA1-RON2 inh inactive.
